Tested on: LRRK2
Details: concentration: 1 μM, replicates: in singlicate; n = 1
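Also: KINOMEscan kinase panel screen.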

Row | SMILES | %Inh [%]
1 | Cc1c(Cn2c3ccccc3n3c(=O)cc(N4CCOCC4)nc23)cccc1C(F)(F)F [GSK2306394] | 33
2 | Fc1ccc(-c2nc[nH]c2-c2ccncc2)cc1 [SB-217360] | 0
3 | COc1cccc(CNC(=O)NC2CCN(c3ccnc(Nc4ccc(F)cc4)n3)C2)c1 (stereo not shown) [GSK1379723] | 25
4 | Cc1ccccc1-c1cc(-c2c[nH]nc2-c2ccccn2)ccn1 [GW680061] | 23
5 | COC(=O)C(NC(=O)NC1CCN(c2ccnc(Nc3ccc(F)cc3)n2)C1)c1ccccc1 (stereo not shown) [GSK1379712] | 0
6 | O=C1NC(=O)C(c2ccc(Cl)cc2)=C1Nc1ccc(O)cc1 [SB-340867] | 0
7 | COc1cc2ncnc(Nc3cccc(Br)c3)c2cc1OC.Cl [GI230329] | 0
8 | COC(=O)c1cccc(NC(=O)NC2CCN(c3ccnc(Nc4ccc(F)cc4)n3)C2)c1 (stereo not shown) [GSK1379725] | 5
9 | COc1ccc2cc(-c3nc(-c4ccccc4C(C)C)[nH]c3-c3ccncc3)ccc2c1 [SB-660566] | 13
10 | CC(=O)c1c(C)c2cnc(Nc3ccc(N4CCNCC4)cn3)nc2n(C2CCCC2)c1=O | 0
11 | CCc1ccc(-c2ccc3c(c2)-c2n[nH]cc2S(=O)(=O)N3C)cc1 | 0
12 | CC(=O)c1c(C)c2cnc(Nc3ccn(C)n3)nc2n(C2CCCC2)c1=O | 0
13 | CC(C)c1cc(-c2ccc3c(N)n[nH]c3c2)nc(N)n1 [GSK2250882] | 0
14 | COc1ccc(Nc2nccc(N3CCC(NC(=O)C(C)c4ccc(Cl)cc4)CC3)n2)cc1 (stereo not shown) [GSK1379812] | 0
15 | Cc1ccc(NC(=O)c2ccc(Cl)cc2)cc1-c1ccc(C(=O)Nc2ccncc2)cc1 [GSK1398467] | 100
16 | Cl.Cl.Cl.N#Cc1ccc(CCNc2nccc(-c3cccc(CN4CCNCC4)c3)n2)cc1 [GSK2137462] | 0
17 | CCCCc1nn2ncccc2c1-c1ccnc(NC2CC2)n1 [GW684374] | 0
18 | COc1cccc(NC(=O)Nc2ccc(C)c(-c3ccc(C(=O)Nc4ccncc4)cc3)c2)c1 [GSK1398474] | 0
19 | Cc1ccc(-c2nc(Nc3ccncc3)c3ccccc3n2)s1 [GSK189015] | 54

Row | SMILES | %Inh [%]
20 | CS(=O)(=O)CCNCc1nc(-c2ccc3ncnc(Nc4ccc(OCc5ccccc5)c(Cl)c4)c3c2)cs1.Cl [GW582764] | 12
21 | COC(=O)c1cccc(NC(=O)NC2CCN(c3ccnc(Nc4ccc(OC)cc4)n3)C2)c1 (stereo not shown) [GSK1379746] | 0
22 | CC[C@@H]1CO[C@H](C(=O)Nc2ccccc2)CN1c1cc(-c2ccc3c(N)n[nH]c3c2)nc(NC)n1 [GSK2376236] | 0
23 | CS(=O)(=O)Cc1ccc(Nc2nccc(-c3c(-c4cccc(NC(=O)C5CCCCC5)c4)nn4ncccc34)n2)cc1 [GSK350559] | 20
24 | CSc1ccc(-c2nc3n(c2-c2ccncc2)CCC3)cc1 [SKF-105561] | 0
25 | Cc1cnc(N)c(/C=C/c2cncc(C(=O)NCCc3ccc(Cl)cc3Cl)c2)c1.Cl [GSK190937] | 0
26 | CNC(=O)c1ccc(C)c(-n2c(C)cc(OCc3ccc(F)cc3F)c(Br)c2=O)c1 | 0
27 | CCn1c(-c2c(N)noc2C)nc2cnccc21 [SB-737856] | 0
28 | O=c1cc(N2CCOCC2)nc2n(Cc3ccccc3F)ccn12 [GSK2297428] | 0
29 | Fc1ccc(-c2nc3n(c2-c2ccncc2)CCS3)cc1 [GI98581] | 14
30 | Fc1ccc(-c2nn3cccc(F)c3c2-c2ccncc2)cc1 [GW475620] | 24
31 | COc1ccc(CSc2nnc(-c3ccc4nccn4c3)o2)cc1C(F)(F)F | 0
32 | CC(C)c1ccc(O)cc1Nc1ccnc2ccc(C(F)(F)F)cc12 [GW482059] | 51
33 | Cc1ccc(NC(=O)Nc2ccccc2F)cc1-c1ccc(C(=O)Nc2ccncc2)cc1 [GSK1398477] | 15
34 | Cc1ccc(NC(=O)Nc2ccc(Cl)cc2)cc1-c1ccc(C(=O)Nc2ccncc2)cc1 [GSK1398472] | 0
35 | Cc1c(Cn2c(C)c(C)n3c(=O)cc(N4CCOCC4)nc23)cccc1C(F)(F)F [GSK2328680] | 0
36 | O=C(Nc1n[nH]c2nc(-c3cccs3)c(Br)cc12)C1CC1 [SB-735297] | 0
37 | Cc1cccc2c(-c3ccncn3)c(-c3ccc(F)cc3)nn12 [GW515532] | 53

Tested on: LTK
Details: concentration: 1 μM, replicates: in singlicate; n = 1

Row | SMILES | %Inh [%]
38 | Cc1c(Cn2c3ccccc3n3c(=O)cc(N4CCOCC4)nc23)cccc1C(F)(F)F [GSK2306394] | 11
39 | Fc1ccc(-c2nc[nH]c2-c2ccncc2)cc1 [SB-217360] | 0
40 | COc1cccc(CNC(=O)NC2CCN(c3ccnc(Nc4ccc(F)cc4)n3)C2)c1 (stereo not shown) [GSK1379723] | 59
41 | Cc1ccccc1-c1cc(-c2c[nH]nc2-c2ccccn2)ccn1 [GW680061] | 0
42 | COC(=O)C(NC(=O)NC1CCN(c2ccnc(Nc3ccc(F)cc3)n2)C1)c1ccccc1 (stereo not shown) [GSK1379712] | 30
43 | O=C1NC(=O)C(c2ccc(Cl)cc2)=C1Nc1ccc(O)cc1 [SB-340867] | 0
44 | COc1cc2ncnc(Nc3cccc(Br)c3)c2cc1OC.Cl [GI230329] | 0
45 | COC(=O)c1cccc(NC(=O)NC2CCN(c3ccnc(Nc4ccc(F)cc4)n3)C2)c1 (stereo not shown) [GSK1379725] | 17
46 | COc1ccc2cc(-c3nc(-c4ccccc4C(C)C)[nH]c3-c3ccncc3)ccc2c1 [SB-660566] | 3
47 | CC(=O)c1c(C)c2cnc(Nc3ccc(N4CCNCC4)cn3)nc2n(C2CCCC2)c1=O | 0
48 | CCc1ccc(-c2ccc3c(c2)-c2n[nH]cc2S(=O)(=O)N3C)cc1 | 3
49 | CC(=O)c1c(C)c2cnc(Nc3ccn(C)n3)nc2n(C2CCCC2)c1=O | 0
50 | CC(C)c1cc(-c2ccc3c(N)n[nH]c3c2)nc(N)n1 [GSK2250882] | 0
51 | COc1ccc(Nc2nccc(N3CCC(NC(=O)C(C)c4ccc(Cl)cc4)CC3)n2)cc1 (stereo not shown) [GSK1379812] | 27
52 | Cc1ccc(NC(=O)c2ccc(Cl)cc2)cc1-c1ccc(C(=O)Nc2ccncc2)cc1 [GSK1398467] | 19
53 | Cl.Cl.Cl.N#Cc1ccc(CCNc2nccc(-c3cccc(CN4CCNCC4)c3)n2)cc1 [GSK2137462] | 0
54 | CCCCc1nn2ncccc2c1-c1ccnc(NC2CC2)n1 [GW684374] | 0
55 | COc1cccc(NC(=O)Nc2ccc(C)c(-c3ccc(C(=O)Nc4ccncc4)cc3)c2)c1 [GSK1398474] | 23

Row | SMILES | %Inh [%]
56 | Cc1ccc(-c2nc(Nc3ccncc3)c3ccccc3n2)s1 [GSK189015] | 1
57 | CS(=O)(=O)CCNCc1nc(-c2ccc3ncnc(Nc4ccc(OCc5ccccc5)c(Cl)c4)c3c2)cs1.Cl [GW582764] | 0
58 | COC(=O)c1cccc(NC(=O)NC2CCN(c3ccnc(Nc4ccc(OC)cc4)n3)C2)c1 (stereo not shown) [GSK1379746] | 15
59 | CC[C@@H]1CO[C@H](C(=O)Nc2ccccc2)CN1c1cc(-c2ccc3c(N)n[nH]c3c2)nc(NC)n1 [GSK2376236] | 5
60 | CSc1ccc(-c2nc3n(c2-c2ccncc2)CCC3)cc1 [SKF-105561] | 31
61 | Cc1cnc(N)c(/C=C/c2cncc(C(=O)NCCc3ccc(Cl)cc3Cl)c2)c1.Cl [GSK190937] | 0
62 | CNC(=O)c1ccc(C)c(-n2c(C)cc(OCc3ccc(F)cc3F)c(Br)c2=O)c1 | 0
63 | CCn1c(-c2c(N)noc2C)nc2cnccc21 [SB-737856] | 10
64 | O=c1cc(N2CCOCC2)nc2n(Cc3ccccc3F)ccn12 [GSK2297428] | 21
65 | Fc1ccc(-c2nc3n(c2-c2ccncc2)CCS3)cc1 [GI98581] | 22
66 | Fc1ccc(-c2nn3cccc(F)c3c2-c2ccncc2)cc1 [GW475620] | 8
67 | COc1ccc(CSc2nnc(-c3ccc4nccn4c3)o2)cc1C(F)(F)F | 0
68 | CC(C)c1ccc(O)cc1Nc1ccnc2ccc(C(F)(F)F)cc12 [GW482059] | 0
69 | Cc1ccc(NC(=O)Nc2ccccc2F)cc1-c1ccc(C(=O)Nc2ccncc2)cc1 [GSK1398477] | 16
70 | Cc1ccc(NC(=O)Nc2ccc(Cl)cc2)cc1-c1ccc(C(=O)Nc2ccncc2)cc1 [GSK1398472] | 2
71 | Cc1c(Cn2c(C)c(C)n3c(=O)cc(N4CCOCC4)nc23)cccc1C(F)(F)F [GSK2328680] | 0
72 | O=C(Nc1n[nH]c2nc(-c3cccs3)c(Br)cc12)C1CC1 [SB-735297] | 0
73 | Cc1cccc2c(-c3ccncn3)c(-c3ccc(F)cc3)nn12 [GW515532] | 0

— paper PMC5540273 (PLoS ONE, 2017)
